In PubChem BioAssay:
Values without a mark were called inactive. For some of these results: Measured potencies and affinities stand elsewhere. Active and inactive are the calls of the source. Unless noted, how the calls were made is not given here.

How the values were obtained:
[1] = antimalarial activity against Dd2 strain (AID 2302;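 active means growth inhibition above 50% at the single 2 µM test dose, taken to imply half-maximal potency below 2 µM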;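 further: 0% = DMSO untreated growth and 100% = chloroquine plus artemisinin killed control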); settings: P. falciparum Dd2 in RBCs, LDH growth readout, 72 h; at 2 µM; active compounds read high
[2] = HepG2 cytotoxicity, primary screen, cytotoxicity control for P. falciparum antimalarial project, cell-based, ATP luminescence (AID 2303;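 active means inhibition above 50%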;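 further: 0% = DMSO wells and 100% = digitonin-killed cells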); settings: HepG2 viability, 24-48 h, at 10 µM, active compounds read high
[3] = target: L-lactate dehydrogenase (Plasmodium falciparum (isolate CDC / Honduras)) (UniProt Q27743); assay: PfLDH activity inhibition – cell lysate, 3D7 strain, counter-screen for P. falciparum growth inhibition project (AID 2304);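 further: 0% = vehicle and 100% = reference inhibitor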; settings: P. falciparum 3D7 crude extract, LDH APAD/NBT absorbance; at 2 µM; active compounds read high
[4] = inhibition of 3D7 malaria parasite growth – strain 3D7 (AID 2306);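 further: 0% = DMSO wells and 100% = chloroquine plus artemisinin control wells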; settings: P. falciparum 3D7 erythrocytic growth, LDH absorbance, 72 h; at 2 µM; active compounds read high
[5] = target: Calcium-dependent protein kinase 1 (Plasmodium falciparum (isolate 3D7)) (UniProt P62344); assay: PfCDPK1 kinase inhibitors, biochemical, TCAMS library (AID 1159585; cut-off not given, nearly all actives have IC50 up to about 0.98 µM;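 further: inhibitors leave more ATP so luminescence rises with inhibition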); settings: recombinant PfCDPK1, Kinase-Glo ATP depletion luminescence
[6] = target: Plasmodium falciparum protein kinase 6 (PK6, PF3D7_1337100) (UniProt Q8IDW1); assay: PfPK6 kinase inhibitors, biochemical, TCAMS library (AID 1159586); settings: recombinant PfPK6, Kinase-Glo ATP depletion luminescence
[7] = target: Protein kinase 7 (PK7), Plasmodium falciparum 3D7 (PF3D7_0213400) (UniProt Q7YTF7); assay: inhibition of Plasmodium PK7 catalytic activity – biochemical, TCAMS antimalarial set, Kinase-Glo luminescence (AID 1159587); settings: recombinant PfPK7, Kinase-Glo ATP depletion luminescence
[8] = target: Calcium-dependent protein kinase 4 (Plasmodium falciparum (isolate 3D7)) (UniProt Q8IBS5); assay: PfCDPK4 kinase inhibitors, biochemical, TCAMS library (AID 1159588; cut-off not given, nearly all actives have IC50 up to about 0.91 µM); settings: recombinant PfCDPK4, Kinase-Glo ATP depletion luminescence
Calcium-dependent protein kinase 4 (Plasmodium falciparum (isolate 3D7)), sequence (Q8IBS5 whole entry, looked up): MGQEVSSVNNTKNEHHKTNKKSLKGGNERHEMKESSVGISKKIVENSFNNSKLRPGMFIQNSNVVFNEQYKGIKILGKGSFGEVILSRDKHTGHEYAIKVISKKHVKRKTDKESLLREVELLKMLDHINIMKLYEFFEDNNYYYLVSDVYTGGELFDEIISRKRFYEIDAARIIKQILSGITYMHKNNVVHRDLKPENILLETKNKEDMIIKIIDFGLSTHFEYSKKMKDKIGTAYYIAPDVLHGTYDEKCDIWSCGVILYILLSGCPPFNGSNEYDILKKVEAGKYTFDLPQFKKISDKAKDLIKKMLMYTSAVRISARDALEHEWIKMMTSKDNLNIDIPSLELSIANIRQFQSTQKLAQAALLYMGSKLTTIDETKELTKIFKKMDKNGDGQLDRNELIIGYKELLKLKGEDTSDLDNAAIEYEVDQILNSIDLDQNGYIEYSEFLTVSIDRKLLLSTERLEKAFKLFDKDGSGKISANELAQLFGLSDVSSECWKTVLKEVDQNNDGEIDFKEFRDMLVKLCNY

Calcium-dependent protein kinase 1 (Plasmodium falciparum (isolate 3D7)), sequence (P62344 whole entry, looked up): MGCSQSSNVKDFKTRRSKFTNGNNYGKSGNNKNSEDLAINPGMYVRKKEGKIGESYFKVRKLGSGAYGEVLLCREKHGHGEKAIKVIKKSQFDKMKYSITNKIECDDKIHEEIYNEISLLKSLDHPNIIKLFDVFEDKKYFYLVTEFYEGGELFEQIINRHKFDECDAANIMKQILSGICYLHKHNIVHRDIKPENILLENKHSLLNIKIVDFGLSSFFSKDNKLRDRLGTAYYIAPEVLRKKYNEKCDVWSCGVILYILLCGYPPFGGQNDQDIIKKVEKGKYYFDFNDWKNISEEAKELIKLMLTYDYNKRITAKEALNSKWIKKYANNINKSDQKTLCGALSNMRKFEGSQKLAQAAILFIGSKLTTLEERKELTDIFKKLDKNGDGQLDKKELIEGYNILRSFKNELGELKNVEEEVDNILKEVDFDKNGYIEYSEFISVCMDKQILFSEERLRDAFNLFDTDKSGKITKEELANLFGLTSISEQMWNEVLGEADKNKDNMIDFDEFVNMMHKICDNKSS
L-lactate dehydrogenase (Plasmodium falciparum (isolate CDC / Honduras)), sequence (Q27743 whole entry, looked up): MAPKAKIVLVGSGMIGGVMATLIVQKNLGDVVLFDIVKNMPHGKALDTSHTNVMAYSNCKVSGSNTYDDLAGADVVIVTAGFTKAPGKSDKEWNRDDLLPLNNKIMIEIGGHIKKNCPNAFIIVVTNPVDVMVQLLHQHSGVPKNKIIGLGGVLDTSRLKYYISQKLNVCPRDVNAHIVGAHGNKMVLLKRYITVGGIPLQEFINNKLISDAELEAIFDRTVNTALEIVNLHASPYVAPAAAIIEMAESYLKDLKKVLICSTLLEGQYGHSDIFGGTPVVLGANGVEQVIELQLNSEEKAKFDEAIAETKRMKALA
Plasmodium falciparum protein kinase 6 (PK6, PF3D7_1337100), sequence (Q8IDW1 1-305): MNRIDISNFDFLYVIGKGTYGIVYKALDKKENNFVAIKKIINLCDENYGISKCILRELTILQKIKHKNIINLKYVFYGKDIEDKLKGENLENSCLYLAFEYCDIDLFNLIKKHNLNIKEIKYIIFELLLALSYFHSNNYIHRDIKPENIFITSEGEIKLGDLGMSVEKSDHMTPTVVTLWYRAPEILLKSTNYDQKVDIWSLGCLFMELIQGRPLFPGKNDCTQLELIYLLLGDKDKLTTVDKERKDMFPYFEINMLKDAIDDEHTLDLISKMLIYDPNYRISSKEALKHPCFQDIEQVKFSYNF
Protein kinase 7 (PK7), Plasmodium falciparum 3D7 (PF3D7_0213400), sequence (Q7YTF7 1-343): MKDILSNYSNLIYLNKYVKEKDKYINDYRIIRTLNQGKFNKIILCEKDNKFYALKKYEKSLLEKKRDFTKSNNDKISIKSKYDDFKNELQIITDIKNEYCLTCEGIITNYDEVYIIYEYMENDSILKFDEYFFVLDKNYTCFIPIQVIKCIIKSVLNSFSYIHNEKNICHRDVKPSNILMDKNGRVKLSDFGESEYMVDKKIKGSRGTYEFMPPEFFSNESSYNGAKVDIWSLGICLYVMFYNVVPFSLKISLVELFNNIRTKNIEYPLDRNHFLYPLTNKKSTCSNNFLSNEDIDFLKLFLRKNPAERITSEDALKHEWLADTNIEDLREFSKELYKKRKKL

| Structure (SMILES) | growth inhibition [1] | inhibition [2] | inhibition [3] [%] | growth inhibition [4] | outcome [5] | outcome [6] | outcome [7] | outcome [8] |
| --- | --- | --- | --- | --- | --- | --- | --- | --- |
| CCC(O)c1ccc(Br)cc1NC(=O)c1cccc(Cl)c1 (centres undefined) | 52% (active) | -3% | -5 | 80% (active) | inactive | inactive | inactive | inactive |
| OCCN1CCN(Cc2ccc(-c3ccc(-c4nc5ccccc5[nH]4)cc3)cc2)CC1 | 58% (active) | 6% | -1 | 100% (active) | inactive | inactive | inactive | inactive |
| CC(C)OC(=O)c1ccccc1S(N)(=O)=O | -2% | -6% | 1 | 97% (active) | inactive | inactive | inactive | inactive |
| COc1ccc2nccc([C@@H](O)CN3CCC(NCC4COc5ccccc5O4)CC3)c2c1 (some centres undefined) | 94% (active) | 17% | 4 | 98% (active) | inactive | inactive | inactive | inactive |
| O=C(Cc1ccc(F)cc1)NC1CCN(c2ccnc3cc(Cl)ccc23)C1 (centres undefined) | 85% (active) | -1% | 1 | 99% (active) | inactive | inactive | inactive | inactive |
| O=C(NCc1ccc(C(=O)NC2CCCCCC2)cc1)c1ccc(O)c(-c2ccc(Cl)c(Cl)c2)c1 | 21% | -1% | -3 | 83% (active) | inactive | inactive | inactive | inactive |
| C[C@H](NC(=O)C1CCCC1)C(=O)Nc1ccc(-c2ccc(-c3nc4ccc(C(F)(F)F)cc4[nH]3)cc2)cc1 | 70% (active) | 34% | -4 | 99% (active) | inactive | inactive | inactive | inactive |
| Cc1ccc(CN2CCCN(Cc3cccc(NC(=O)c4cc5ccccc5s4)c3)CC2)cc1C | 33% | 44% | -3 | 92% (active) | inactive | inactive | inactive | inactive |
| Cc1[nH]cnc1Cc1ccc2c(c1O)c1ccccc1n2C | 16% | 9% | -2 | 90% (active) | inactive | inactive | inactive | inactive |
| CCc1cc2c(cc1OCCN(C)C)N(C(=O)Nc1ccc(-c3ccncc3)c(Cl)c1)CC2 | 7% | 18% | -1 | 95% (active) | inactive | inactive | inactive | inactive |
| O=C(/C=C/c1ccc(F)c(Br)c1)NCCCCCN1CCC(c2c[nH]c3ccccc23)CC1 | 10% | 39% | -7 | 92% (active) | inactive | inactive | inactive | inactive |
| FC(F)(F)c1ccc2nc(-c3ccc(-c4ccc(CNCc5ccccc5)cc4)cc3)[nH]c2c1 | 96% (active) | 22% | -5 | 101% (active) | inactive | inactive | inactive | inactive |
| Cc1nc2ccc3ccc(CNc4ccc(C(=O)N[C@@H](CCC(=O)O)C(=O)O)cc4)cc3c2c(=O)[nH]1 | 95% (active) | 32% | 0 | 89% (active) | inactive | inactive | inactive | inactive |
| COc1cc2c(cc1C(F)(F)F)N(C(=O)Nc1cc(-c3ccncc3)cc(-c3cccnc3)c1)CC2 | 50% (active) | 64% (active) | 7 | 95% (active) | inactive | inactive | inactive | inactive |
| CC(C)(C)c1ccc(CN2CCC(CNC(=O)c3cc(-c4ccccc4)nc4ccccc34)CC2)cc1 | 36% | 33% | -1 | 89% (active) | inactive | inactive | inactive | inactive |
| COc1ccc(N2C(=O)c3c(c4ccccc4n3C)C2c2ccccc2O)cc1 (centres undefined) | 91% (active) | 32% | 3 | 96% (active) | inactive | inactive | inactive | inactive |
| O=c1[nH]c(NCCCCCN2CCC(c3c[nH]c4ccccc34)CC2)ncc1Cc1ccc(Cl)c(Cl)c1 | 8% | 21% | -4 | 94% (active) | inactive | inactive | inactive | inactive |
| Cc1ccccc1C1CCN(c2ccc(NC(=O)c3ccc(Cl)nc3)cc2)CC1 | 82% (active) | 43% | -2 | 92% (active) | inactive | inactive | inactive | inactive |
| Cc1cccc2[nH]c(-c3cccc(-c4ccc(NC(=O)N[C@@H]5C[C@H]5c5ccccc5)cc4)c3)nc12 | 49% | 25% | 6 | 98% (active) | inactive | inactive | inactive | inactive |

| Structure (SMILES) | growth inhibition [1] | inhibition [2] | inhibition [3] [%] | growth inhibition [4] | outcome [5] | outcome [6] | outcome [7] | outcome [8] |
| --- | --- | --- | --- | --- | --- | --- | --- | --- |
| COc1ccc(OCCCON)cc1 | -3% | 3% | -1 | 98% (active) | inactive | inactive | inactive | inactive |
| CC(C)NCc1ccc(-c2cccc(NC(=O)c3ccc(Cl)cc3)c2)cc1 | 82% (active) | 20% | -7 | 100% (active) | inactive | inactive | inactive | inactive |
| Cc1cc(N[C@@H](CC(C)C)C(=O)NCCCOC(C)C)nc(NCCc2ccc(F)cc2)n1 | 19% | 5% | -2 | 87% (active) | inactive | inactive | inactive | inactive |
| O=C(/C=C/c1ccc(Cl)c(Cl)c1)NCCCCCCN1CCN(C(=O)Nc2cc(Cl)nc(Cl)c2)CC1 | 0% | 15% | -2 | 102% (active) | inactive | inactive | inactive | inactive |
| CNC(=O)c1cc(NCCCNCc2ccc(Cl)c(C(F)(F)F)c2)nc2ccccc12 | 7% | 25% | -1 | 91% (active) | inactive | inactive | inactive | inactive |
| O=C(O)CCCN1CCCC(=C(c2ccccc2)c2ccccc2)C1 | 2% | -5% | 0 | 82% (active) | inactive | inactive | inactive | inactive |
| C=CCc1cc(C2CCN(CCCCNC(=O)c3ccc(-c4ccc(C#N)cc4)cc3)CC2)c(OCC(N)=O)c2c1CCCC2 | 92% (active) | 43% | -6 | 101% (active) | inactive | inactive | inactive | inactive |
| NC(=O)c1cc2nc(Nc3ccc(F)cc3)nc(Nc3ccc(S(N)(=O)=O)cc3)c2[nH]1 | 99% (active) | 2% | 4 | 101% (active) | inactive | inactive | inactive | inactive |
| COc1cccc(-c2nn(C)c3sc(C(=O)NCCN4CCN(c5ccccc5F)CC4)cc23)c1 | 40% | 9% | -5 | 85% (active) | inactive | inactive | inactive | inactive |
| N#Cc1ccc(CN2CCC(Oc3ccc(NC(=O)c4ccccc4)cc3Cl)CC2)cc1 | 65% (active) | 21% | 1 | 84% (active) | inactive | inactive | inactive | inactive |
| COc1cccc(Nc2nc(NCCO)c3ccccc3n2)c1 | 88% (active) | 1% | -6 | 99% (active) | inactive | inactive | inactive | inactive |
| CCCC(=O)NC(c1cccs1)c1cc(Cl)c2cccnc2c1O (centres undefined) | 61% (active) | 51% (active) | -4 | 87% (active) | inactive | inactive | inactive | inactive |
| O=C(Nc1ccc(-c2ccccc2)cc1)Nc1cccc(Cn2nc(Cl)c(N3CCCNCC3)cc2=O)c1 | 37% | 13% | -2 | 101% (active) | inactive | inactive | inactive | inactive |
| Cc1ccc(Nc2nnc(SCC(=O)Nc3ccc(CN4CCCC4)cc3)s2)cc1 | -2% | 4% | -2 | 91% (active) | inactive | inactive | inactive | inactive |
| CCCCCCN1CCCN(Cc2ccc(C(=O)Nc3cccc(CC)c3)cc2)CC1 | 54% (active) | 31% | -3 | 85% (active) | inactive | inactive | inactive | inactive |
| O=C(Nc1ccc(Br)cc1)N(CCN1CCOCC1)CC(O)COc1ccc(Cl)c(F)c1 (centres undefined) | 30% | 3% | -4 | 98% (active) | inactive | inactive | inactive | inactive |
| O=C(CSc1nccn1C1CCCCC1)Nc1cc(C(F)(F)F)ccc1Cl | 95% (active) | 2% | -1 | 96% (active) | inactive | inactive | inactive | inactive |
| O=C(N[C@H]1CCCC[C@H]1C(=O)O)c1ccccc1 | 3% | 7% | -5 | 95% (active) | inactive | inactive | inactive | inactive |
| CCN(CC)CCN(Cc1ccc(-c2ccc(C(F)(F)F)cc2)cc1)C(=O)Cn1c(CCc2c(F)ccc(F)c2F)nc(=O)c2ccccc21 | 62% (active) | 44% | -6 | 98% (active) | inactive | inactive | inactive | inactive |
